Assay results as given in PubChem BioAssay (EPA / NIEHS).
The source made the active and inactive calls. The calls were made as follows: active = hit-call score of the fitted dose curve at least 0.9, where 1 is the maximum; inactive = score below 0.9.

Key:
[1] = ATG_E_Box_CIS: Attagene CIS-FACTORIAL HepG2 Assay for human Enhancer Box (E-box) (AID 2282936); conditions: HepG2 E-box cis-reporter transcription, actives raise or lower the signal
Outline: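 First, HepG2 cells receive multiple cis-regulated reporter constructs by transient transfection. Next, chemicals are applied for 24 h. Finally, reporter mRNA is quantified via RT-PCR and capillary electrophoresis, with DMSO as baseline.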

[2] = ATG_M_61_CIS: Attagene CIS-FACTORIAL HepG2 Assay for M61 Transcription Factor (Internal Marker) (AID 2282937); conditions: HepG2 Attagene CIS-FACTORIAL M61 internal marker reporter; actives raise or lower the signal
Outline: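 Human liver HepG2, transient MRTU transfection (cis promoter elements), 24 h compound. Total RNA → oligo(dT) RT → PCR → FAM label → HpaI → CE. Internal background marker; bidirectional fitting, DMSO = baseline.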

[3] = ATG_M_19_CIS: Attagene CIS-FACTORIAL HepG2 Assay for M19 Transcription Factor (Internal Marker) (AID 2282939); conditions: HepG2 Attagene CIS-FACTORIAL M19 internal marker reporter; actives raise or lower the signal
Outline: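 Chemical-treated HepG2 (24 h) with MRTU constructs; reporter transcripts detected by fluorescent RT-PCR fragment analysis on capillary electrophoresis. Internal background marker, DMSO as baseline.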

[4] = ATG_Ets_CIS: Attagene CIS-FACTORIAL HepG2 Assay for human Erythroblast Transformation Specific (ETS) (AID 2282941); conditions: HepG2 ETS cis-reporter transcription, actives raise or lower the signal
Outline: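 HepG2 cells transiently transfected with cis-promoter reporter transcription units were dosed for 24 h; reporter mRNA was measured by RT-PCR, 6-FAM primer extension, HpaI digestion and capillary electrophoresis, with bidirectional fitting against DMSO baseline.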

[5] = target: Hepatocyte nuclear factor 3-beta (Homo sapiens) (UniProt Q9Y261); assay: ATG_FoxA2_CIS: Attagene CIS-FACTORIAL HepG2 Assay for human Forkhead box A2 (FOXA2) (AID 2282942); conditions: HepG2 cis-reporter transcription factor activity, 24 h; actives raise or lower the signal
Outline: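 Transient MRTU transfection of HepG2 liver cells; 24 h treatment; total RNA → oligo(dT) RT → PCR → FAM primer extension → HpaI cut → CE. Bidirectional fit vs DMSO.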

[6] = ATG_FoxO_CIS: Attagene CIS-FACTORIAL HepG2 Assay for human Forkhead box O (FoxO) (AID 2282943); conditions: HepG2 Attagene cis-reporter, FoxO element, mRNA; actives raise or lower the signal
Outline: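 Read-out: fluorescence of 6-FAM-labelled reporter cDNA fragments resolved by capillary electrophoresis. Transiently transfected HepG2 cells were dosed for 24 h; activity fitted in both directions relative to DMSO controls.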

[7] = ATG_GATA_CIS: Attagene CIS-FACTORIAL HepG2 Assay for human GATA Binding Protein (AID 2282944); conditions: HepG2 GATA cis-element reporter, Attagene multiplex mRNA; actives raise or lower the signal
Outline: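 Transfected cis-reporter HepG2 cells were treated with chemicals for 24 hours. Total RNA was then converted to cDNA, amplified with reporter-specific primers and analysed by fluorescent capillary electrophoresis, using DMSO-treated wells as baseline.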

[8] = ATG_GLI_CIS: Attagene CIS-FACTORIAL HepG2 Assay for human Zinc Finger Protein GLI1 (AID 2282945); conditions: HepG2, Attagene cis-factorial reporter mRNA, GLI element; actives raise or lower the signal
Outline: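 Transiently transfected HepG2 cells report endogenous transcription factor activity via cis-element-driven reporter units. After 24 h compound exposure, reporter mRNA was measured by RT-PCR with capillary electrophoresis; bidirectional fitting against DMSO baseline.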

[9] = target: Bile acid receptor (Homo sapiens) (UniProt Q96RI1); assay: ATG_IR1_CIS: Attagene CIS-FACTORIAL HepG2 Assay for human Nuclear Receptor Subfamily 1 Group H Member 4 (NR1H4), IR1 submotif (AID 2282946); conditions: IR1 reporter transcription, actives raise or lower the signal
Outline: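 HepG2 cells transiently transfected with multiple cis-promoter-driven reporter units to measure endogenous transcription factor activity; 24 h exposure. Reporter mRNA read by RT-PCR, FAM labelling, HpaI digestion and capillary electrophoresis. Bidirectional fit versus DMSO.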

[10] = ATG_GRE_CIS: Attagene CIS-FACTORIAL HepG2 Assay for human Glucocorticoid Response Elements (GRE) (AID 2282947); conditions: HepG2 GRE cis-reporter, Attagene multiplex mRNA; actives raise or lower the signal
Outline: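 Endogenous transcription factor activity is read through cis-element reporter constructs transiently transfected into HepG2 cells. After 24 h treatment, labelled RT-PCR products are resolved by capillary electrophoresis; DMSO sets baseline for bidirectional curve fitting.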

[11] = ATG_ISRE_CIS: Attagene CIS-FACTORIAL HepG2 Assay for human Interferon Regulatory Factor 1 (IRF1) binding to an Interferon-Stimulated Response Element (ISRE) (AID 2282948); conditions: HepG2 ISRE cis-reporter (Attagene), mRNA transcription readout; actives raise or lower the signal
Outline: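 HepG2 cells transiently transfected with multiplexed cis-promoter reporter units; after 24 h compound exposure, reporter mRNA quantified by RT-PCR, FAM labelling, HpaI digestion and capillary electrophoresis. Bidirectional fit versus DMSO baseline.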

[12] = ATG_M_32_CIS: Attagene CIS-FACTORIAL HepG2 Assay for M32 Transcription Factor (Internal Marker) (AID 2282949); conditions: HepG2 Attagene cis-factorial M32 reporter, mRNA; actives raise or lower the signal;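 also: background control marker of the multiplexed CIS panel rather than a real target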
Outline: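 Internal background marker read-out: RT-PCR/capillary electrophoresis fluorescence of reporter transcripts from transiently transfected HepG2 cells after 24 h chemical exposure. Activity fitted bidirectionally relative to DMSO negative control.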

[13] = ATG_M_06_CIS: Attagene CIS-FACTORIAL HepG2 Assay for M06 Transcription Factor (Internal Marker) (AID 2282950); conditions: HepG2 Attagene CIS-FACTORIAL M06 internal marker reporter; actives raise or lower the signal
Outline: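 Cells (HepG2, transiently carrying cis-driven reporter units) receive chemical for 24 h before RNA isolation. Reporter cDNA is PCR-amplified, FAM-labelled by primer extension, HpaI-digested and sized on a capillary analyser.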

[14] = target: Hypoxia-inducible factor 1-alpha (Homo sapiens) (UniProt Q16665); assay: ATG_HIF1a_CIS: Attagene CIS-FACTORIAL HepG2 Assay for human Hypoxia Inducible Factor 1 (HIF1A) (AID 2282951); conditions: HepG2 Attagene cis-factorial HIF1a reporter transcription; actives raise or lower the signal
Outline: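 Transient MRTU transfection of human HepG2 liver cells, 24 h compound treatment, then total RNA isolation, oligo(dT) reverse transcription, PCR amplification, fluorescent labelling and capillary electrophoresis of reporter fragments. Gain or loss relative to DMSO.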

[15] = target: Hepatocyte nuclear factor 6 (Homo sapiens) (UniProt Q9UBC0); assay: ATG_HNF6_CIS: Attagene CIS-FACTORIAL HepG2 Assay for human Hepatocyte Nuclear Factor 6 (HNF6) (AID 2282952); conditions: HepG2 Attagene cis-factorial HNF6 reporter transcription; actives raise or lower the signal
Outline: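 Transiently transfected HepG2 cells expressing cis-regulated reporter transcription units were exposed to chemical for 24 h in a 24-well format. Reporter transcript abundance was determined by fluorescence capillary electrophoresis.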

[16] = target: Heat shock factor protein 1 (Homo sapiens) (UniProt Q00613); assay: ATG_HSE_CIS: Attagene CIS-FACTORIAL HepG2 Assay for human Heat Shock Transcription Factor 1 (HSE) (AID 2282953); conditions: HepG2 HSE cis-reporter, Attagene RNA transcription; actives raise or lower the signal
Outline: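 Liver-derived HepG2 cells carry transiently introduced multiple reporter units governed by cis promoters. Reporter RNA measured 24 h post-dose through reverse transcription, PCR amplification, fluorescent labelling and capillary electrophoresis, normalised to DMSO.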

[17] = ATG_MRE_CIS: Attagene CIS-FACTORIAL HepG2 Assay for human Metal Responsive Element (MRE) (AID 2282954); conditions: HepG2 MRE cis-reporter transcription, Attagene multiplex; actives raise or lower the signal
Outline: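 Fluorescent reporter fragments separated by capillary electrophoresis give mRNA induction for the MRE unit after 24 h treatment of transfected HepG2 cells. Endogenous transcription-factor activity is read; DMSO serves as negative control and baseline.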

[18] = ATG_PBREM_CIS: Attagene CIS-FACTORIAL HepG2 Assay for human Phenobarbital-responsive Enhancer Module (PBREM) (AID 2282955); conditions: HepG2 PBREM cis-reporter, Attagene multiplexed transcription; actives raise or lower the signal
Outline: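 Endogenous transcription factors in human liver HepG2 cells drive a PBREM cis-element reporter, whose transcript level after 24 h treatment is quantified by RT-PCR with capillary electrophoresis; activity fitted in both directions against DMSO.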

[19] = ATG_EGR_CIS: Attagene CIS-FACTORIAL HepG2 Assay for human Early Growth Response 1 (EGR1) (AID 2282938); conditions: HepG2 Attagene CIS-FACTORIAL EGR reporter mRNA; actives raise or lower the signal
Outline: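 Transient transfection of human HepG2 with multiple cis-regulated reporter units, chemical exposure 24 h, total RNA isolated. Reverse transcription, PCR, fluorescent labelling and capillary electrophoresis quantify reporter transcripts; activity fitted bidirectionally against DMSO.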

[20] = ATG_ERE_CIS: Attagene CIS-FACTORIAL HepG2 Assay for Estrogen Response Element (ERE) (AID 2282940); conditions: HepG2 ERE cis-reporter, Attagene RNA transcript; actives raise or lower the signal
Outline: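 Human liver cells (HepG2) bearing transiently transfected, promoter-regulated reporter units were exposed 24 h. Reporter mRNA induction was detected by capillary electrophoresis of labelled RT-PCR products and fitted bidirectionally to DMSO.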

Measured: AC50

Chain of Hepatocyte nuclear factor 3-beta (Homo sapiens) (Q9Y261 whole entry, looked up): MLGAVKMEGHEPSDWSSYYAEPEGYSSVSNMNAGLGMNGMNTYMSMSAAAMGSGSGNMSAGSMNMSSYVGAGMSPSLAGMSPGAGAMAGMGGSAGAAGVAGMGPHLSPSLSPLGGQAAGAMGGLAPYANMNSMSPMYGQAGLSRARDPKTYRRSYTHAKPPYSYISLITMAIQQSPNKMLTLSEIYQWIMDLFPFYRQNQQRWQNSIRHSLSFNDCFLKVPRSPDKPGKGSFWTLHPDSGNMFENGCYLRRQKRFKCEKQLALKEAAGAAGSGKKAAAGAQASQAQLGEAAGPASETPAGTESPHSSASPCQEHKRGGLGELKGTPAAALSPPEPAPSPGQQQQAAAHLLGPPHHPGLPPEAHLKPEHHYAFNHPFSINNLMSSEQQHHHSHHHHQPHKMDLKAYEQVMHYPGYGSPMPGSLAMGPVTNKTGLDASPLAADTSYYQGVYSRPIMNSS
Chain of Hypoxia-inducible factor 1-alpha (Homo sapiens) (Q16665 whole entry, looked up, the tested form may be a part): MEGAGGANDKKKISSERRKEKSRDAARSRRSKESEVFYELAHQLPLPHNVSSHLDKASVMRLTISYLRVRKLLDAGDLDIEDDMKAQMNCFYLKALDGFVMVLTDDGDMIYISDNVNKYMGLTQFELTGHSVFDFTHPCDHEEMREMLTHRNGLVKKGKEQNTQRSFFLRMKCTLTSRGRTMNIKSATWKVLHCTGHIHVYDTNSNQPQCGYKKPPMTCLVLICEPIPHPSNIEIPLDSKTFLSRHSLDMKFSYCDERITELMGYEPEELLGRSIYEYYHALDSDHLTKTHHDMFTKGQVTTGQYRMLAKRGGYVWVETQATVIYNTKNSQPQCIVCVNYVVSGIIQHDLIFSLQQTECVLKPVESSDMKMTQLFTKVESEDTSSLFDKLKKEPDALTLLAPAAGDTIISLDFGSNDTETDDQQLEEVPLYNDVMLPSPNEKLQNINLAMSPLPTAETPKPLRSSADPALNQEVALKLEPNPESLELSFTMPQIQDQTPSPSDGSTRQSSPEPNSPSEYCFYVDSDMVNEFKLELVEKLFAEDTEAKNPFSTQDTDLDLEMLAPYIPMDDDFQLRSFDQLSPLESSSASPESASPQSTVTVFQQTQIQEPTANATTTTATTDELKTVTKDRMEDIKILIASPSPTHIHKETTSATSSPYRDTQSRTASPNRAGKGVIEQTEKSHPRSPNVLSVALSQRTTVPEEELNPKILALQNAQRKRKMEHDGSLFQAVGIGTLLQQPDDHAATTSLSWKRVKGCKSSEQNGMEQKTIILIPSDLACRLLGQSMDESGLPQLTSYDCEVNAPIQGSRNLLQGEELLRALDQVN
Chain of Hepatocyte nuclear factor 6 (Homo sapiens) (Q9UBC0 whole entry, looked up): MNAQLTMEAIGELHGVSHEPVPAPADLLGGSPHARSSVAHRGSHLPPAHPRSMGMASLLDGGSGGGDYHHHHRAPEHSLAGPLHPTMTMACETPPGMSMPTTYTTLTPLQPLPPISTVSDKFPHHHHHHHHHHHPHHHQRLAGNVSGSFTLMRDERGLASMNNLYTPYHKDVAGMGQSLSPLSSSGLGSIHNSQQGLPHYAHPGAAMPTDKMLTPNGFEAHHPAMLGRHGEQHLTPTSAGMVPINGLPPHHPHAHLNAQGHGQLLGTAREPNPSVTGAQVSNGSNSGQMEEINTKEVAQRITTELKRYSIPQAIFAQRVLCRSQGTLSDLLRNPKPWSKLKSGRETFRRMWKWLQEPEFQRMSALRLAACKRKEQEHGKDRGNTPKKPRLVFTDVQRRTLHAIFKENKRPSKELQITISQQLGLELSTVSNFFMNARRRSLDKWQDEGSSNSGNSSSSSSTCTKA
Chain of Heat shock factor protein 1 (Homo sapiens) (Q00613 whole entry, looked up): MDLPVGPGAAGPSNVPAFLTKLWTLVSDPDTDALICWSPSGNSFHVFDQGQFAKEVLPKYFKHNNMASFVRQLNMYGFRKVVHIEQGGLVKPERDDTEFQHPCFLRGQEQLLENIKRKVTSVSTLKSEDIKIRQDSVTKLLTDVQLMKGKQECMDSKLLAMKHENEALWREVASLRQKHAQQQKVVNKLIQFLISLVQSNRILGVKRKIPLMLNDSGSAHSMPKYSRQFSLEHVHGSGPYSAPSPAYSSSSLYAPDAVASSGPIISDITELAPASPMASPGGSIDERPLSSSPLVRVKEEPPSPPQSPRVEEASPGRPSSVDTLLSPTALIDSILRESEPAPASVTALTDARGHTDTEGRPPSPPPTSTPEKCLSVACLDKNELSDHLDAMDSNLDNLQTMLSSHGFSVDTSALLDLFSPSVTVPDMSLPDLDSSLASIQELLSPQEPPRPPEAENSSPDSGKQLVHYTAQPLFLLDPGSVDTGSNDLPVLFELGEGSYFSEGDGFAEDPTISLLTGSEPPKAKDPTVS
Chain of Bile acid receptor (Homo sapiens) (Q96RI1 whole entry, looked up): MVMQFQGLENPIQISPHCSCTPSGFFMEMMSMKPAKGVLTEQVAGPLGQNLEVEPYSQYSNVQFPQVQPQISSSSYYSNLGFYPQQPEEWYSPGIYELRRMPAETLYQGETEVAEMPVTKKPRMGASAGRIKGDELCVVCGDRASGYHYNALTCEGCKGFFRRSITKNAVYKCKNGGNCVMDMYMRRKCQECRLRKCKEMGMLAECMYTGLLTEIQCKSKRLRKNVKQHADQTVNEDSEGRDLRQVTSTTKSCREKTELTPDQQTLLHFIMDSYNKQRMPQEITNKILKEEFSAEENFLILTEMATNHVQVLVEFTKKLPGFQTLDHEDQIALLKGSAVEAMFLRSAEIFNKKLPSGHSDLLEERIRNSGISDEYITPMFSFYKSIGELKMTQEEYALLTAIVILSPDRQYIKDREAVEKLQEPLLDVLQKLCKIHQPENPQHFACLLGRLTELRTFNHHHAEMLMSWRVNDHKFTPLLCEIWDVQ

NC1CCCCC1N (stereo unspecified)
not listed: [19] | [20]
inactive: all other assays above

CC/C=C\CC/C=C/CO
not listed: [9] | [16] | [19] | [20]
inactive: all other assays above

O=C(O)CNc1ccccc1
active: [12] 165 µM
not listed: [16] | [17] | [19] | [20]
inactive: all other assays above

C=Cc1ccncc1
active: [1] 46.1 µM | [4] 57.3 µM | [6] 43.4 µM | [7] 22.7 µM | [15] 33.9 µM | [16] 75.8 µM | [17] 28.2 µM
not listed: [11] | [19] | [20]
inactive: all other assays above

CC(C)CC(C)CC(O)CC(C)C (stereo unspecified)
not listed: [10] | [19] | [20]
inactive: all other assays above

CC(CN=Cc1ccccc1O)N=Cc1ccccc1O (stereo unspecified)
active: [14] 72.3 µM | [17] 26.8 µM
not listed: [6] | [9] | [19] | [20]
inactive: all other assays above

CC1CCC(C(C)C)C(O)C1 (stereo unspecified)
not listed: [10] | [16] | [19] | [20]
inactive: all other assays above

CCC(=O)O[C@@H]1C[C@H]2CC[C@]1(C)C2(C)C
not listed: [3] | [4] | [7] | [9] | [20]
inactive: all other assays above

O=C(Nc1ccc2c(O)c(N=Nc3ccc(N=Nc4ccc(S(=O)(=O)O)cc4)cc3)c(S(=O)(=O)O)cc2c1)c1ccccc1
not listed: [1] | [7] | [9] | [10] | [17]
inactive: all other assays above
